{
  "source": "PubChem BioAssay (NCATS)",
  "note": "Inconclusive results are not listed. Active and inactive are the calls of the source. Calls come from the whole dose curve; as a rule, active = well fitted inhibition curve with a large enough effect; inconclusive = small, poorly fitted or top-dose-only effect; inactive = flat fitted curve, though single readings scatter.",
  "data": [
    {"test": "Primary qHTS for inhibitors of nuclear receptor binding SET domain protein 2 (NSD2) in an isogenic RCH-ACV NSD2 p.E1099K mutant (9B) (AID 1645876); note: nearly all actives have a fitted effect of over 70% in size; for activity change, negative = viability loss: % is set by controls: 0 for no effect and ±100 for the full control effect", "conditions": "RCH-ACV NSD2 E1099K (9B) viability, CellTiter-Glo, 72 h; series mostly up to 44.9 µM; activity change, negative = viability loss: at the top concentration", "values": [
      {"molecule": "CC(C)c1ccc2c(c1)C(=O)CC1C(C)(C(=O)O)CCCC21C", "note": "(stereo not drawn)", "activity change, negative = viability loss": "-23.9% (inactive)"},
      {"molecule": "C=C(C(=O)O)[C@H]1C[C@]2(C)C(=O)CC[C@]23O[C@H]1C[C@@H]3C", "activity change, negative = viability loss": "-13.6% (inactive)"},
      {"molecule": "CC1(CO)CC(O)C2(C)CCC3(C)C(=CCC4C5(C=O)CCC(OC6OC(C(=O)O)C(O)C(O)C6OC6OC(C(=O)O)C(O)C(O)C6O)C(C)(C)C5CCC43C)C2C1", "note": "(stereo not drawn)", "activity change, negative = viability loss": "-5.71% [at 9.23 µM] (inactive)"},
      {"molecule": "O=C(O)CC/C=C\\C[C@H]1CO[C@@H](c2ccccc2Cl)O[C@H]1c1ccccc1O", "activity change, negative = viability loss": "-0.517% (inactive)"},
      {"molecule": "C=CC1(C)CC2CCC3C(C)(C(=O)O)CCCC3(C)C2=CC1=O", "note": "(stereo not drawn)", "activity change, negative = viability loss": "4.54% (inactive)"},
      {"molecule": "C=C(C)[C@@]1(O)C[C@@]2(C)C(=CC1=O)CC[C@@H](O)[C@@H]2C", "activity change, negative = viability loss": "-9.62% (inactive)"},
      {"molecule": "CC1(C)CC[C@]2(C(=O)O[C@@H]3O[C@H](CO)[C@@H](O)[C@H](O)[C@H]3O)CC[C@]3(C)C(=CCC4[C@@]5(C)C[C@@H](O)[C@H](O)[C@@](C)(CO)C5[C@H](O)C[C@]43C)C2C1", "note": "(stereo partly drawn)", "activity change, negative = viability loss": "-9.04% [at 17.3 µM] (inactive)"},
      {"molecule": "Cc1ccc(-c2c(-c3nn(C)c4ncnc(N5CC[C@H](N6CCCCC6)C5)c34)cnn2C)cc1", "outcome": "inactive"},
      {"molecule": "C=C1CC23CC(=O)C4C(CO)(CO)CCCC4(C)C2CCC1C3", "note": "(stereo not drawn)", "activity change, negative = viability loss": "-18.7% (inactive)"},
      {"molecule": "H-DPPDPDRFYGMM-NH2", "outcome": "inactive [at 17.3 µM]"},
      {"molecule": "CC(=O)O[C@H]1C[C@@H](O)C(C)(C)C2C[C@@H](OC(C)=O)[C@@]3(C)C4=CCC(C(CO)CC(O)C5OC5(C)C)[C@]4(C)CCC3[C@]21C", "note": "(stereo partly drawn)", "activity change, negative = viability loss": "-5.13% [at 17.3 µM] (inactive)"},
      {"molecule": "COc1ccc(C(=O)CC(=O)O)c2c1C=CC(C)(C)O2", "activity change, negative = viability loss": "0.799% (inactive)"},
      {"molecule": "C=C(CCO[C@@H]1O[C@H](CO)[C@@H](O)[C@H](O)[C@H]1O)C(=O)O", "activity change, negative = viability loss": "-2.53% (inactive)"}
    ]}
  ]
}
